# In the library only some 1.7% were active in any assay of this set; here they are far more common.
# PfHsp40 yeast: rescue of yeast from PfHsp40 toxicity, primary screen, S. cerevisiae, ATP luminescence; 0.68% of 340,000 active; growth rescue, % at 12.5 µM; S. cerevisiae expressing PfHsp40, growth rescue; in the data active means growth rescue above about 28%, passing the limit was not always enough; inconclusive means no clear call, values can overlap the other calls;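 further: yeast W303a lacking pdr1 and pdr3 grown in galactose medium; growth measured after three days at 30 °C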
# CCHFV vOTU inh: CCHFV vOTU protease inhibitors, primary screen, biochemical, Pep-AMC substrate, fluorescence. AID 651958, 2012. 0.55% of 370,000 active. Crimean-Congo hemorrhagic fever virus L polyprotein viral ovarian tumor (vOTU) protease …. inhibition, % at 11.5 µM; in the data active means inhibition above about 30%; further: 0% = vehicle wells with enzyme and 100% = no enzyme wells
# Mtb hypoxia inh: PubChem AID 1159583 | M. tuberculosis hypoxia-regulated fluorescent reporter, fluorescence | fluorescence inhibition, % (concentration not given with the values) | 0.1% of 300,000 active; in the data active means fluorescence inhibition mostly above about 23%, no sharp cut-off; inactive means mostly below about 17%
# Sa RN4220 lethal: growth inhibition of S. aureus RN4220, primary screen, OD600 | 16 h | inhibition, % (no concentration beside the values) | 0.33% of 330,000 active | AID 1259311, 2017; in the data active means inhibition above about 85%;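 further: plate controls were untreated cells for no effect and reference antibiotic for full effect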
# BH1578 lux ind: inducers of Vibrio cholerae quorum light production without autoinducers, primary screen, BH1578 luxS cqsA deficient, single point; V. cholerae BH1578 lux reporter, luminescence, 6 h; activation, % at 18.7 µM; 0.16% of 350,000 active; AID 588436, 2011; in the data active means activation mostly above about 9.7%, no sharp cut-off; inconclusive means no clear call, values can overlap the other calls; inactive means mostly below about 3.7%
# Sa ugtP lethal: growth inhibition of ugtP-null S. aureus, primary screen, RN4220 ugtP deletion, OD600; 16 h; growth inhibition, % (test concentration not listed); 0.54% of 330,000 active; in the data active means growth inhibition above about 68%;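 further: plate controls were untreated wells for no effect and antibiotic for full effect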
# Starred values were filed as active, the others as inactive; i = inactive; ? = inconclusive; . = not tested or not shown.
SMILES,PfHsp40 yeast,CCHFV vOTU inh,Mtb hypoxia inh,Sa RN4220 lethal,BH1578 lux ind,Sa ugtP lethal
CCC(NC(=O)c1ccc2c(c1)c(C)c(C)n2Cc1ccc(Cl)cc1)c1ccccc1 (stereo not given),.,10,.,.,.,.
O=C(NN=Cc1cc2c(cc1Br)OCO2)c1ccccn1,.,.,22,11,.,5
O=C(NN=Cc1ccc2c(c1)OCO2)c1cccc2ccccc12,.,.,4,0,.,0
CCOC(=O)/C(=C/c1ccc(OC(=O)c2ccccc2)cc1)C(C)=O,312*,17,-2,6,0,6
CCCOc1ccc(C(=O)NNC(=S)NC(=O)CC)cc1,115*,-5,3,68,0,41
O=C(NNC(=O)c1cccc2ccccc12)c1ccccc1O,29*,1,11,26,i,12
CC(C)Oc1cc(-n2c(=S)[nH]c3ccccc3c2=O)c(Cl)cc1Cl,20,8,.,100*,i,101*
c1ccc(C2C3CN(Cc4cccnc4)C(c4ccccc4)C34CC2(c2cccnc2)C4)cc1 (stereo not given),.,.,-3,-2,.,-8
O=C(NCC1CCCO1)c1ccccc1-c1nc(-c2ccc(Cl)cc2)no1 (stereo not given),5,-9,6,4,0,-1
Cc1ccn2c(NC3CCCCC3)c(-c3cccc(-c4cccc(Cl)c4)c3)nc2c1,132*,1,.,.,-1,.
C#CCNC(=O)C1=CC(c2coc3ccccc3c2=O)C(CCCO)C(OCC)O1 (stereo not given),.,.,-4,-1,.,0
COc1ccc(C(C)=NNC(=O)CNC(=O)Cc2ccccc2)c(OC)c1,.,.,1,5,.,16
CN(C)CCOc1nc(-c2ccccc2)nc2c1oc1ccccc12,0,-2,41*,2,.,0
Cc1nc(SCc2ccc(F)cc2)n[nH]1,-1,-11,3,0,i,1
O=C(Nc1ccc(Cl)cc1Cl)c1cc2ccccc2o1,-1,6,-5,2,12,6
Cc1cccc(CSc2ncnc3c2cnn3Cc2ccccc2)c1,0,-8,5,-8,0,98*
CCC[C@@H]1C[C@@H](C(=O)NC(C(C)Cl)[C@H]2O[C@H](SC)[C@H](O)[C@@H](O)[C@H]2O)N(C)C1 (stereo not given in full),0,-4,.,.,-1,.
Cc1ccc(N=Cc2cc(Cc3ccccc3Cl)cc([N+](=O)[O-])c2O)c(O)c1,83*,.,-1,7,i,-7
COc1cc(C(=O)Nc2ccc(Br)cc2C(=O)c2ccccc2)cc(OC)c1OC,81*,7,5,-7,i,-7
CCn1nc(C)cc1C(=O)Sc1cccc(Br)c1,-2,-16,-4,11,i,70
COc1ccccc1C(=O)NNC1=C(C(=O)C(F)(F)F)CCC1,0,-7,-3,101*,-1,99*
CCCc1ccc2oc(C(=O)NCCc3cnn(C)c3)c(C)c2c1,3,3,16,11,i,13
N/C(=N\N=Cc1ccc(Br)cc1)NN=Cc1ccc(Br)cc1,.,.,-17,101*,.,100*
O=C(NC1CCCC1)c1ccc(Cn2c(=O)[nH]c3ccsc3c2=O)cc1,51*,2,8,5,-1,0
Cc1ccc2ccc3cccc4ccc1c2c34,-1,-6,16,-8,0,100*
SMILES,PfHsp40 yeast,CCHFV vOTU inh,Mtb hypoxia inh,Sa RN4220 lethal,BH1578 lux ind,Sa ugtP lethal
Cc1nn(CCC(N)=S)c2nc(-c3cccs3)cc(C(F)(F)F)c12,223*,5,4,0,0,-18
N/C(Cc1cccc2ccccc12)=N\OC(=O)c1ccc(Br)o1,.,-14,.,.,.,.
N#CC(C#N)=C1C=CC=CN1/C(=C\c1ccco1)C(=O)c1ccc(-c2ccccc2)cc1,56*,-1,6,2,0,-4
O=C1C(Nc2ccccc2)=C/C(=N/S(=O)(=O)c2cccs2)c2ccccc21,266*,.,.,.,0,.
O=C(c1cc(-c2ccc(Br)cc2)nc2ccccc12)N1CCN(c2ccccc2O)CC1,-2,21,-4,-3,-4,-24
O=S(=O)(Nc1cccc2c1CCCC2)c1ccc(Cl)cc1,42*,11,8,10,0,-10
Cc1ccc(-c2[nH]ncc2C=Nn2c(C)nc3ccccc3c2=O)cc1,.,.,3,0,.,-5
O=C(C1COc2ccccc2O1)N1CCN(c2ccccc2Cl)CC1 (stereo not given),35*,10,4,1,0,-2
CCN1C(=O)C2C(c3ccc(-c4ccc5c(c4)OCO5)cc3)N3CCC[C@@]3(C(=O)OC)C2C1=O (stereo not given in full),.,.,7,14,.,-14
O=C1CN(CC(=O)N2CCCCC2)c2ccccc2O1,125*,15,.,.,i,.
Cc1ccc(-c2[nH]nc(N)c2N=Nc2cccc(Cl)c2C)cc1,11,6,-6,84,-2,99*
Cc1cccc(NC(=S)NNC(=O)c2cc3c(s2)CCC(C)C3)c1C (stereo not given),31*,13,11,0,i,3
C=CCON=C(C)c1ccc(Oc2cnccn2)cc1,.,.,5,2,.,4
C=CCn1c(O)c(C=Nc2ccc(N(CC)CC)cc2)c(=O)[nH]c1=O,0,40*,1,7,i,12
CCCN1CCC(=O)N(C(CO)CC(C)C)CC1 (stereo not given),.,.,-3,3,.,1
CC(=NNc1nc(Cl)c(Cl)cc1Cl)c1ccc(S(=O)(=O)NCc2ccco2)cc1,.,.,14,5,.,-14
COc1ccc(C=Nn2c(SC)nnc(C(C)(C)C)c2=O)c(OC)c1,.,.,.,0,.,8
NC(=O)N=Nc1c2[nH]c3ccccc3nc-2c2ccccc12,45*,13,.,.,i,.
Cc1ccc(NC(=S)N/N=C/c2ccc([N+](=O)[O-])s2)cc1,211*,21,.,.,0,.
O=C(COc1ccccc1)NC1C(=O)N2C(C(=O)O)=C(Cl)CSC12 (stereo not given),2,-7,.,101*,2,101*
O=C(O)c1cccc(S(=O)(=O)Nc2ccc([N+](=O)[O-])cc2O)c1,-1,4,3,1,i,5
CC1=C(C(=O)O)N2C(=O)C(NC(=O)CCCC(=O)O)C2SC1 (stereo not given),-2,-6,-12,4,-1,10
CC(=NO)c1ccc(N2C(=O)C3CC=C(Cl)CC3C2=O)cc1 (stereo not given),.,.,8,6,.,6
Cn1cccc1C(=O)NS(=O)(=O)c1ccccc1Cl,86*,0,-2,3,-1,6
CCOC(=O)c1ccc(NC(=S)NNC(=O)c2cc(-c3cccnc3)nc3ccccc23)cc1,154*,8,-7,4,i,-1
CC(=O)OCC1=C(C(=O)O)N2C(=O)C(NC(=O)COc3ccc(F)cc3)C2SC1 (stereo not given),-1,-5,37*,100*,1,101*
CCOc1cccc(C(c2c(C)n(C)n(-c3ccccc3)c2=O)c2c(C)n(C)n(-c3ccccc3)c2=O)c1OC,1,-4,15,1,i,5

# Assay outcomes from PubChem BioAssay.
